This test addresses Eukaryotic translation initiation factor 4H (Homo sapiens) (UniProt Q15056). Kind of test: eIF4H binding inhibition – biochemical, uHTS, fluorescence polarization, translation initiation inhibitor project, primary screen (AID 2012).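 Note: calls also rest on retests at 20 µM and on dose response follow-up.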 Conditions: eIF4H fluorescence polarization binding assay, stronger effect = higher value.

The source of these data is PubChem BioAssay AID2012 (Sanford-Burnham Center for Chemical Genomics, 2009).

The campaign covered roughly 290,000 compounds. About 2,700 (0.93%) were called active. The rule behind the calls is not given here. The full list was thinned out, with actives kept by preference.

As to `O=C(CN1CCCC1)N1CCN(c2ccccc2)CC1`, under “at 35 µM”, the inhibition was -11.2% (inactive).
Regarding `CCN(CC)c1ccc(/C=N/NC(=O)c2cnccn2)c(O)c1`, the inhibition (at 35 µM) is 1.5% (inactive).
On to `O=C(CCS(=O)(=O)c1ccc(Br)cc1)NCCc1ccc(Cl)cc1`, for which the inhibition was 86.1% (active) (at 35 µM) and 67.7% (confirmation average, at 20 µM).
Consider `COc1ccc2[nH]c(=O)c(-c3noc(-c4ccc(F)cc4)n3)cc2c1`, for which the inhibition (at 35 µM) is 3.8% (inactive).
Turning to `Cc1ccc(Cl)c(OCC(=O)N2CCc3ccccc3C2)c1`, under “at 35 µM”, the inhibition was -9.4% (inactive).
On the same count and under the same terms, for `CCOc1ccc(N(C)S(=O)(=O)c2cnc[nH]2)cc1` the value was -1% (inactive); for `CCC(Cc1ccccc1)NS(=O)(=O)c1ccc2c(c1)NC(=O)CS2` (centres undefined), -2.9% (inactive).
In the case of `Cn1cccc1/C=N/NC(=O)CNc1cccc2ccccc12`, the inhibition (at 35 µM) is -6.2% (inactive).
Same read-out and setting: for `CN(C)S(=O)(=O)N1CCC(Oc2cccc(C(=O)NCCCC3CCCC3)c2)CC1` the value was -18.3% (inactive); for `COc1ccc(NC(=O)CCN2C(=O)/C(=C/c3ccc4c(c3)OCO4)SC2=S)cc1`, 5.7% (inactive).
Consider `Cc1ccc(N=C2NC(=O)/C(=C/C=C/c3ccco3)S2)cc1C`, for which the inhibition runs as follows: (at 35 µM) 75.9% (active); (confirmation average, at 20 µM) 90.3%.
For `Cc1cc2oc(=O)cc(CN(C)Cc3ccc(OC(F)F)cc3)c2cc1Cl`, the inhibition (at 35 µM) was -2.2% (inactive).
Same read-out and setting: for `Cc1ccnc(NC(=O)CCNS(=O)(=O)c2ccc(C)c(C)c2)c1` the value was -10.9% (inactive); for `Cc1ccc(OCCCCc2c(C)n[nH]c2C)cc1`, -10.3% (inactive).
As to `Oc1ccc(N=Cc2sc3ccccc3c2Cl)cc1`, the inhibition (at 35 µM) is 105% (active) and the inhibition (confirmation average, at 20 µM) was determined as 73.8%.
In the case of `CCOC(=O)C1CCN(Cc2ccc(-c3ccccc3)cc2)CC1`, the inhibition (at 35 µM) is 3.6% (inactive).
Turning to `N/C(=N\OS(=O)(=O)c1cccc([N+](=O)[O-])c1)c1ccncc1`, the inhibition reads like this: (at 35 µM) 73.8% (active); (confirmation average, at 20 µM) 88.7%.
On to `CCOC(=O)C1C(c2ccc(O)cc2)NC(=O)NC1(O)C(F)(F)F` (centres undefined), for which, where the note is “at 35 µM”, the inhibition is -0.5% (inactive).
Take `Nc1ncc(CN2CCCC(C(=O)Nc3ccc(-c4ccco4)cc3)C2)cn1` (centres undefined): the inhibition (at 35 µM) is -17.3% (inactive).
Still for that read-out and setting: for `Cc1cc(CNC(=O)C2CCC(=O)N(CCc3ccc(Cl)cc3)C2)no1` (centres undefined) the value was -0.4% (inactive); for `CN(C(=O)c1cc2c(=O)n3ccccc3nc2s1)C1CCCCC1`, -4.1% (inactive); for `CSCCC(NC(=O)c1ccco1)C(=O)OCC(=O)Nc1ncc(Cl)c(C)c1Cl` (centres undefined), 4.5% (inactive).
On the same count and under the same terms, for `O=C(Nc1ccccc1)C1CCN(C(=O)c2ccc(Br)cc2)CC1` the value was -11% (inactive); for `C=CCn1c(=O)c(C(=O)Nc2ncccc2O)c(O)c2ccccc21`, 22% (inactive).
Still for that read-out and setting: for `CN1CCc2nc(SC(C(=O)O)c3ccccc3)c(C#N)c(-c3cccs3)c2C1` (centres undefined) the value was 76.7% (active); for `COc1ccc(CC(=O)N/N=C(\C)c2ccccn2)cc1`, 7.3% (inactive).
In the case of `COc1ccc(S(=O)(=O)N2CCOC2CNC(=O)C(=O)NCc2ccncc2)cc1C` (centres undefined), the inhibition (at 35 µM) is -2.1% (inactive).
Still for that read-out and setting: for `Fc1cc(F)c2nc(Nc3nc4c(F)cccc4s3)sc2c1` the value was 11.5% (inactive); for `COc1cccc(CC(=O)Nc2nc(-c3ccc(OC)c(OC)c3)cs2)c1`, 6.8% (inactive).
Same read-out and setting: for `COCc1c(C(=O)N/N=C(\C)c2ccncc2)nnn1-c1nonc1N` the value was 1.9% (inactive).
In the case of `COC(=O)c1sccc1NC(=O)c1ccc(Cl)cc1`, the inhibition (at 35 µM) was -1.7% (inactive).
Turning to `Cc1ccc(C(=O)OC2CCCN(C)C2)cc1` (centres undefined), where the note is “at 35 µM”, the inhibition is -3.9% (inactive).
With `Cc1ccc(OCC(=O)Nc2ccc(C(=O)O)cc2NC(=O)COc2ccc(C)c(C)c2)cc1C`, the inhibition (at 35 µM) was 4.8% (inactive).
The same measure, in the same setting: for `COc1ccc(C23NCCN2C(=O)c2ccccc23)cc1` (centres undefined) the value was -1.8% (inactive); for `Cc1nnc(N(Cc2ccco2)C(=O)c2ccno2)s1`, 55.4% (active).
Take `Cc1c(C)c(C)c2[nH]c(=S)[nH]c2c1C`: the inhibition (at 35 µM) is -4.2% (inactive).
Same read-out and setting: for `CN(CC1CCCN(CCc2cccc(C(F)(F)F)c2)C1)C(=O)c1ccc2nc[nH]c2c1` (centres undefined) the value was -2% (inactive); for `COc1ccccc1C(=O)COC(=O)CNS(=O)(=O)c1ccc(NC(C)=O)cc1`, -9.9% (inactive).
For `Cc1cc(C(=O)COC(=O)C2CC2)c(C)n1-c1ccc(F)cc1`, the inhibition is, setting by setting: (at 35 µM) 4.9% (active); (confirmation average, at 20 µM) 52.5%.
For the molecule `Cc1cccc(N2CCN(C(=O)/C=C/c3ccco3)CC2)c1C`, the inhibition was 57.3% (active) (at 35 µM) and 101% (confirmation average, at 20 µM).
`COc1ccc(C(=S)Nc2ccccc2)cc1`: the inhibition (at 35 µM) was -0.5% (inactive).
Turning to `Cc1cc(C)c2c3c(sc2n1)C(c1ccccc1)C(C#N)=C(N)O3` (centres undefined), the inhibition is, setting by setting: (at 35 µM) 1% (inactive); (confirmation average, at 20 µM) 28.6%.
Regarding `Cc1ccc2[nH]c3c(c2c1)CN(C(=O)CN1CCN(c2ccccc2)CC1)CC3`, where the note is “at 35 µM”, the inhibition was 76.8% (active).
As to `N#CC1=C(N)C(C#N)(C#N)[C@H](c2ccsc2)[C@H]2COCC=C12`, the inhibition was 113% (inactive) (at 35 µM) and -3.8% (confirmation average, at 20 µM).
With `Cc1cc2ccccc2n1CCC(=O)O`, the inhibition (at 35 µM) was 52.4% (active) and the inhibition (confirmation average, at 20 µM) came out at 80.5%.

For orientation: inhibition means the change of the read-out against control, counted positive when it falls.
